IL-1B inflam inh = inhibitors of inflammasome signaling (IL-1 beta secretion) | THP-1 LPS/ATP IL-1B secretion, AlphaLISA, 16 h; active compounds read low | activity change, % at 57.5 µM | hit rate 4.7% among 360,000; in the data active means activity change below about -50%; inconclusive means mostly about -30% to -49%
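THP-1 cells pretreated 1 hr with compounds (up to 57.5 uM final), then stimulated with LPS (250 ng/mL final) plus ATP (1.25 mM final); secreted IL-1B measured by AlphaLISA after 16 hr, decreased signal indicating inhibition.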
DT40 TDP1 CPT = growth inhibition of DT40 Tdp1-/-;hTDP1 cells with camptothecin (screen for TDP1 inhibitors); chicken DT40 Tdp1-/-;hTDP1 cells + 20 nM CPT, ATP luminescence, 48 h; Potency, µM (top dose mostly 46.2 µM), without a hit: at the highest dose activity change, negative = growth inhibition, most hits filed as inhibitors; hit rate 12% among 420,000; further: potency means the concentration at half of the fitted maximal effect; nearly all actives have a fitted effect of over 55% in size
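Chicken DT40 Tdp1-/- cells complemented with human TDP1, 400 cells/well, exposed to compounds plus 20 nM camptothecin for at least 48 h at 37 C; viability read as ATP content by CellTiter-Glo luminescence.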
RORgamma inh = blocks mouse ROR gamma transcriptional activity. hit rate 5.4% among 310,000. P51450. Potency, µM (highest dose often 53.6 µM), without a hit: at the top dose activity change, negative = inhibition, most hits filed as inhibitors. Drosophila S2 Gal4-RORgamma UAS-luciferase reporter, 20 h; further: potency means the concentration at half of the fitted maximal effect; nearly all actives have a fitted effect of over 60% in size
Target sequence (P51450 whole entry, looked up, the tested form may be a part): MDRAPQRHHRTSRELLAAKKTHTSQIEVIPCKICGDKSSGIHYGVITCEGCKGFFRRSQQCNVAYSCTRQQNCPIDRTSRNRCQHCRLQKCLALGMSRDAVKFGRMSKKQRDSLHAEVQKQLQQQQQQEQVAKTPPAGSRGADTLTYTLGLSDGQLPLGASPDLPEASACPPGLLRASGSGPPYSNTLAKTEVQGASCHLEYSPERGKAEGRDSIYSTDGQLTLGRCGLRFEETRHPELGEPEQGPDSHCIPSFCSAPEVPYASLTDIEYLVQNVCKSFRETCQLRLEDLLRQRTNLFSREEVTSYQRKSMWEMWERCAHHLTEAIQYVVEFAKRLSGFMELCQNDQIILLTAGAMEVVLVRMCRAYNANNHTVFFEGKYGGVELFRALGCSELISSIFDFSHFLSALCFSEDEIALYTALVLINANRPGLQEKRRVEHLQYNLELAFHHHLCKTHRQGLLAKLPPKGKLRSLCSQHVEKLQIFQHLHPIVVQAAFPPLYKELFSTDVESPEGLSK
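A Gal4/UAS one-hybrid system in insect cells: metallothionein-promoter Gal4–ROR gamma fusion plus Photinus luciferase reporter. Copper sulfate 700 uM final, 20 hr ambient incubation, luminescent detection after 10 min with reagent.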
ELG1 DNA repair = inhibitors of ELG1-dependent DNA repair in HEK293T cells. HEK293T ELG1-luciferase reporter, luminescence, 16 h; DNA damage induced by 5-fluorouridine. Potency, µM (series often up to 46.1 µM), for inactives: top-dose activity change, negative = inhibition, hits mostly inhibitors. hit rate 2.3% among 330,000; further: potency means the concentration at half of the fitted maximal effect; nearly all actives have a fitted effect of over 55% in size
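Overnight (16 hr) co-exposure of 2,000 cells/well to 5-fluorouridine and compound at 37 °C preceded detection. Luciferase was quantified via ONE-Glo luminescence; loss of signal denotes inhibition.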
TDP1 cell noCPT = qHTS for Inhibitors of human tyrosyl-DNA phosphodiesterase 1 (TDP1): qHTS in cells in absence of CPT; DT40 Tdp1-/- hTDP1 cells, no CPT, ATP luminescence, 48 h; Potency, µM (highest dose often 46.2 µM), for the others: at the top dose activity change, negative = growth inhibition, actives largely listed as inhibitors; hit rate 15% among 420,000; further: potency means the concentration at half of the fitted maximal effect; nearly all actives have a fitted effect of over 55% in size
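A cellular qHTS used chicken DT40 cells lacking endogenous Tdp1 but carrying stably transfected human TDP1. Compounds were applied without camptothecin, and cell growth kinetics were judged by ATP-dependent luminescence after ≥48 hr.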
Gal4-VP16 FLuc = inhibits Gal4-VP16 luciferase reporter, ROR gamma counter-screen; Potency, µM (highest dose often 53.6 µM), without a hit: at the highest dose activity, negative = inhibition, actives largely listed as inhibitors; Drosophila S2 Gal4-VP16 UAS-luciferase, luminescence, 20 h; hit rate 3.5% among 310,000;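 further: Gal4-VP16 expression switched on by copper sulfate through the metallothionein promoter; potency means the concentration at half of the fitted maximal effect; nearly all actives have a fitted effect of over 50% in size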
The depositor's hits bear a star; ? = inconclusive; . = not tested or not shown; [ ] = remark or other dose. Rows were chosen to be rich in hits. Some 21% of all compounds tested hit in one or more screens of this group. Unless noted, the call rests on the fitted dose curve; in most records, active means well fitted curve in the direction sought with a large enough effect; inconclusive means small, poorly fitted or top-dose-only effect, or another doubt; inactive means no such curve, though single readings can be large; an effect the other way counts as inactive or inconclusive. On the % scale 0 is the no-effect control and ±100 the full control effect.

SMILES | IL-1B inflam inh | DT40 TDP1 CPT | RORgamma inh | ELG1 DNA repair | TDP1 cell noCPT | Gal4-VP16 FLuc
NCCC[C@@H](CC(=O)N[C@@H]1CCNC[C@H]1C(=O)N[C@H](CC(=O)N[C@@H](CCC(=O)O)CC(=O)O)Cc1c[nH]c2ccccc12)NC(=O)C[C@H](CO)NC(=O)[C@@H]1CCCC[C@H]1N | . | . | -10.4% | . | . | -3.9%
Cc1ccc(OCCSc2nnc(-c3cccs3)o2)cc1Cl | . | -8.4% | . | . | -4.4% | .
COc1cccc(N(CC(=O)NCCSCc2ccco2)S(=O)(=O)c2ccccc2)c1 | -12.9 | -25.4% | 29.5% | ? | ? | -10.4%
Cc1c(C(=O)N2CCC(C)CC2)c(S(=O)(=O)NCc2ccccc2)c(C)n1C | . | -1.3% | . | . | -9.5% | .
CCN1C/C(=C/c2cccc([N+](=O)[O-])c2)C(=O)/C(=C/c2cccc([N+](=O)[O-])c2)C1 | -106.5* | 0.581µM* | 3.98µM* | 2.59µM* | 0.731µM* | 3.55µM*
O=C(NN=Cc1cc(Br)c(O)c(Br)c1)c1ccccc1NS(=O)(=O)c1cccs1 | 25.6 | 5.3% | . | 6.4% | 3.1% | .
O=C(CCNc1ccc(F)cc1)c1ccco1 | -2.1 | 3.26µM* | 11.2µM* | ? | 7.31µM* | ?
O=C(O)c1ccc(S(=O)(=O)c2ccc3c(c2)C(=O)N(c2ccc(Br)cc2)C3=O)cc1 | 20.5 | 1.2% | 10.1% | -6.9% | -7.1% | 1.7%
COc1ccc(C2=NOC(C(=O)Nc3ccc(C)cc3)C2)cc1OC (stereo not given) | 2.7 | -24.0% | 41.0% | -20.1% | -29.7% | 10.5%
CCOC(=O)C1CCCN(C(=O)c2ccc(Cn3c(=S)[nH]c4cc(C(=O)OC)ccc4c3=O)cc2)C1 (stereo not given) | -1.6 | ? | -32.4% | ? | 25.9µM* | 25.2%
C[C@@H]1CN([C@@H](C)CO)C(=O)CCCn2cc(nn2)CO[C@H]1CN(C)C(=O)c1cc(-c2ccccc2)on1 | 7.0 | 2.3% | . | . | -22.6% | .
Cc1ccc(C)c(CN2C(=O)c3ccccc3S(=O)c3ccc(C(=O)NCCCN4CCCC4)cc32)c1 (stereo not given) | -14.1 | ? | -2.3% | -3.2% | ? | 3.5%
CCCCCCCCCCCCCCCCn1cc[n+](CC(C)=O)c1 | 21.6 | 0.651µM* | ? | -0.2% | 1.3µM* | -5.9%[10 µM]
COc1cc(/C=C2\CCC(C)C3=C(c4cc(OC)c(OC)c(OC)c4)C(C#N)=C(N)OC32)cc(OC)c1OC (stereo not given) | -15.8 | 2.59µM* | . | . | 3.66µM* | .
Cc1cc(C)n(-c2nc(NCCN(C)C)c3c4c(sc3n2)COC(C)(C)C4)n1 | . | ? | 15.8µM* | ? | 23.1µM* | -19.0%
Cc1ccc(C(C(=O)NCc2ccco2)N(C(=O)CNC(=O)c2cccs2)c2ccc(C)cc2C)cc1 (stereo not given) | 22.6 | 29.1µM* | -24.8% | 27.4% | 6.51µM* | ?
CCCCN(C(=O)c1cccc(S(=O)(=O)N(CC)c2ccccc2)c1)c1c(N)n(CCCC)c(=O)[nH]c1=O | -15.5 | -2.2% | . | . | 1.2% | .
COCCn1c(Cc2ccccc2)nnc1SC(C)C(=O)NC1CC1 (stereo not given) | 7.8 | 1.3% | . | 14.3% | 23.1% | .
COc1ccc(OCc2cc(C(=O)NC3CCOCC3)no2)c2ccccc12 | 20.9 | -29.5% | 16.0% | 12.0% | -29.7% | -9.5%
Cn1nc(-c2ccccc2)c(CSc2ccccc2)c1Cl | -3.0 | ? | 17.7% | 15.3% | ? | 2.5%
COc1ccccc1NC(=O)N(CCN1CCOCC1)Cc1cc2cc(C)cc(C)c2[nH]c1=O | -27.7 | 1.5% | 4.8% | ? | -29.2% | 8.8%
C[C@@H](CO)NC(=O)c1[nH]cnc1C(=O)Nc1ccc(CNC(=O)OC(C)(C)C)cc1 | -3.9 | 23.1µM* | . | . | 11.6µM* | .
COc1ccc(NC(=O)CSc2n[nH]c(-c3ccccn3)n2)cc1 | 150.2 | 16.4µM* | 15.8µM* | ? | 23.1µM* | ?
Cc1cccc(NC(=O)CN2CCN(C(=O)C3CCC3)CC2)c1C | 26.4 | -20.8% | . | 15.5% | -0.6% | .
Cc1ccc(C)c(Cn2c(CO)nc3ccccc32)c1 | 11.4 | ? | 6.8%[0.365 µM] | 0.2% | ? | .
SMILES | IL-1B inflam inh | DT40 TDP1 CPT | RORgamma inh | ELG1 DNA repair | TDP1 cell noCPT | Gal4-VP16 FLuc
CCOC(=O)c1cc2c(=O)n3ccccc3nc2n(CCCOC)c1=NC(=O)c1cc2ccccc2o1 | . | 23.1µM* | . | . | 18.4µM* | .
Cn1c(CNC(=O)C2CCC(=O)N(CCc3cccc(F)c3)C2)nc2ccccc21 (stereo not given) | -8.1 | ? | -38.9% | 3.8% | ? | 6.0%
C[C@H](O)[C@@H]1CN2CCc3c([nH]c4ccccc34)[C@@H]2C[C@@H]1N(C)C(=O)Nc1cccc2ccccc12 | -20.7 | ? | . | . | ? | .
Cc1ccc(CNC(=O)CSc2c3c(nc4cc(Cl)ccc24)CCCC3)o1 | -67.6* | ? | 2.7% | -2.0% | ? | 1.3%
Cc1ccc(Cc2c(C3CCCCC3)nc3c(C)cc(Br)cn23)cc1 | 36.5 | ? | . | . | -18.1% | .
CCOc1ccc(C(=O)Nc2ccc3nc(SCc4ccccc4)sc3c2)cc1 | . | 11.6µM* | . | . | 8.2µM* | .
O=c1c(Cl)c(N2CCCCC2)cnn1-c1nc2ccccc2[nH]1 | -15.2 | ? | 0.891µM* | ? | 20.6µM* | 1.26µM*
COc1ccc(Nc2cc(C)nc(-n3nc(C)cc3C)n2)cc1Cl | . | 0.366µM* | . | . | 0.146µM* | .
CCC[C@H]1CN(c2ccccc2)C(=O)[C@@H]1CC(=O)Nc1ccc(Br)cc1 | 20.5 | 4.0% | . | . | -2.1% | .
CCCCn1c(C(C)NC(=O)CC)nc2ccccc21 (stereo not given) | 29.3 | 23.1µM* | -5.1% | -9.7% | 11.6µM* | 0.8%
CC1CCCCN1C(=O)NC1CC(=O)N(c2ccc3c(c2)OCCO3)C1 (stereo not given) | 0.5 | 18.6% | . | -11.1% | -24.6% | .
O=C(Nc1cccc(C(F)(F)F)c1)Nc1ccc(N2CCCC2)c(S(=O)(=O)Nc2ccccc2Cl)c1 | -70.7* | 3.26µM* | ? | ? | 2.91µM* | 11.2µM*
Cc1nn(CC(=O)N2CCN(c3cccc(C(F)(F)F)c3)CC2)c(=O)c2cccn12 | -5.4 | 14.6µM* | ? | -24.1% | 23.1µM* | 4.3%
Nc1c(C(=O)O)ccc2c1C(=O)c1ccccc1C2=O | 19.9 | -7.6% | -12.6% | -8.4% | ? | -6.6%
CC(=O)O[C@@H](C)C#C[Si](C)(C)c1ccccc1 | . | . | ? | . | . | 0.0%
CN(C(=O)c1ccc(NC(=O)Cc2ccc(NC(=O)C3CCN(C(=O)C4CC4)CC3)cc2)cc1)C1CCCC1 | -11.4 | -26.5% | . | . | -20.3% | .
CCc1c(C)nc(N)n2c(SCC(=O)N3CCN(c4ccccc4F)CC3)nnc12 | . | . | -6.3% | 2.4% | . | 4.4%
COc1ccc2c(c1)c1c(c(=O)n(-c3ccc(OC)c(OC)c3)c(=O)n1Cc1ccccc1C)n2C | . | -0.9% | . | . | -0.6% | .

Bioassay records (PubChem BioAssay)
